bovine MsrA act: activators of bovine methionine sulfoxide reductase A. purified bovine MsrA, absorbance read-out. activation, % at 10.6 µM. actives 0.3% (n = 360,000). AID 602163; in the data active means activation above about 7.5%;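 further: 0% = vehicle and 100% = reference activator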
rCAG binder: r(CAG) repeat RNA binding | TO-PRO-1 dye displacement fluorescence | inhibition, % at 3 µM | actives 1.3% (n = 370,000);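 active means inhibition above the plate cutoff, the mean of all test compounds on that plate plus 3 SD, cut at about 35% in these data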;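 further: 0% = DMSO alone and 100% = 100 µM mitoxantrone as full dye displacement; higher means more dye released from RNA so lower well fluorescence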
sPLA2-III inh: Blocks human group III sPLA2 activity; Q9NZ20; QFRET BODIPY PC-A2 liposome hydrolysis, fluorescence; inhibition, % at 12.2 µM; actives 0.56% (n = 370,000); AID 743126;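 active means inhibition above mean plus 3 SD of compounds lying within the high and low control bounds, cut at about 19% in these data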;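 further: 0% = median of test compound wells and 100% = no enzyme DMSO wells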
Target sequence (Q9NZ20 whole entry, looked up): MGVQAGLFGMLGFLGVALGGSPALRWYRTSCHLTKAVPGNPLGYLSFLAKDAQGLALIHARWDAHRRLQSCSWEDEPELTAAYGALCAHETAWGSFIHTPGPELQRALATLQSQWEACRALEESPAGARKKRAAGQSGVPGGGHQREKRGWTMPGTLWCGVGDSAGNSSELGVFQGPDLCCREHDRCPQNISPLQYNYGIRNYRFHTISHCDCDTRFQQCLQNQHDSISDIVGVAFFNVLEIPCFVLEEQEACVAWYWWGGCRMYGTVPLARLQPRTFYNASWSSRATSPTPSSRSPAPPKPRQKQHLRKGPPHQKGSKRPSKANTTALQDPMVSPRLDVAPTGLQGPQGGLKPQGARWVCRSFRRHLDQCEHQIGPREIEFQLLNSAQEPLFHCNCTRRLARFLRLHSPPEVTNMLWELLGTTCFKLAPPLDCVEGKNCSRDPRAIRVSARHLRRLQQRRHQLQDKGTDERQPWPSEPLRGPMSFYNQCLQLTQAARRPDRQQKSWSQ
MsrA inh: inhibits bovine methionine sulfoxide reductase A. purified bovine MsrA, absorbance read-out. inhibition, % at 15.5 µM. actives 0.75% (n = 360,000). AID 651718; in the data active means inhibition above about 4.5%;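 further: 0% = vehicle wells with enzyme and 100% = reference inhibitor wells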
rCAG bind conf: r(CAG) RNA repeat binding, confirmation. shares compounds with rCAG binder. TO-PRO-1 dye displacement fluorescence. inhibition, % at 3 µM. actives 70% (n = 4,300). AID 652065;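 active means inhibition above a per-plate cutoff, the mean inhibition of sample wells plus 3 SD, cut at about 35% in these data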;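 further: loss of TO-PRO-1 fluorescence as compound displaces dye from 1x1 AA loop RNA; 0% = DMSO only wells and 100% = 100 µM mitoxantrone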
dCAG dye counter: disrupts DNA CAG TO-PRO-1 complex, flagging rCAG hits; shares compounds with rCAG binder; actives 94% (n = 4,300); inhibition, % at 3 µM; d(CAG) DNA oligo TO-PRO-1 dye displacement, fluorescence; AID 652068;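 active means inhibition above its plate's cutoff, the mean test-well inhibition plus 3 SD, cut at about 4.8% in these data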;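 further: 0% = DNA dye mix with DMSO and 100% = 100 µM mitoxantrone; hits displace the dye from DNA and so lower well fluorescence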
DNA CAG DR: disrupts DNA CAG TO-PRO-1 complex in dose response. actives 20% (n = 250). shares compounds with rCAG binder. DNA CAG/GTC duplex TO-PRO-1 dye displacement fluorescence. AID 686960. IC50, µM; in the data active means IC50 below about 10 µM
Starred values were filed as active, the others as inactive; i = inactive; nt = no result given. An excerpt weighted towards active compounds, which were near 2.8% of everything screened.

SMILES	bovine MsrA act	rCAG binder	sPLA2-III inh	MsrA inh	rCAG bind conf	dCAG dye counter	others
CCc1ccccc1-n1nnnc1SCC(=O)Nc1cc(C)on1	0	-3	-9	0	nt	nt
CC(C)OP(=O)(OC(C)C)C1(NS(=O)(=O)c2ccc(Cl)cc2)C=C(Cl)C(=O)C(Cl)=C1	0	40*	-2	2	27	5.9*
Cc1cc(OC(=O)c2ccccc2Cl)c([N+](=O)[O-])c(=O)[nH]1	-1	0	-1	0	nt	nt
CCOC(=O)c1c(N2C(=O)Nc3ccccc3N2O)sc2c1CCCC2	-10	38*	-5	1	30	6.7*
O=C1NN(c2ccccc2)C(=O)/C1=C/c1ccc(-c2ccc(C(=O)O)cc2)o1	-4	34	10	1	nt	nt
c1ccc(-c2ccc(CN3CCN(c4ncccn4)CC3)cc2)cc1	-10	-10	-5	-1	nt	nt
CCOC(=O)c1cccc(NC(=O)CCS(=O)(=O)c2cccs2)c1	3	4	-5	1	nt	nt
COc1ccc(NC(=O)N(C)[C@H]2C[C@H]3c4[nH]c5ccc(-c6ccc7c(c6)OCO7)cc5c4CCN3C[C@H]2[C@H](C)O)cc1	-1	14	-13	0	nt	nt
O=C(O)COc1ccccc1/C=N/NC(=O)COc1ccc(-c2ccccc2)cc1	-4	66*	-10	1	64*	22*
CCOc1cc(/C=N/Nc2cccc(C(=O)O)c2)ccc1OC(=O)c1ccccc1	-3	36*	-11	2	82*	51*
O=C1C(C=Nc2ccccc2O)=C(O)c2ccccc21	-2	13	-10	2	nt	nt
COc1ccc2ccccc2c1C=Nn1c(-c2n[nH]c3c2CCC3)n[nH]c1=S	nt	48*	10	nt	49*	18*
Cc1ccc(-c2cc(C(F)(F)F)c(C#N)c(SCC(=O)O)n2)cc1	-2	48*	-10	1	24	5.0*
CCOc1cc(C(c2c(C)[nH][nH]c2=O)c2c(C)[nH][nH]c2=O)ccc1OCc1ccc([N+](=O)[O-])cc1	0	39*	-62	0	42*	14*
COc1cc(CN2CCCC(C(=O)c3ccc4c5c(cccc35)CC4)C2)cc(OC)c1O (stereo not drawn)	-9	2	-25	1	nt	nt
CCN1CCN(CC(=O)Nc2ccc(C)c(Br)c2)CC1	-1	-1	16	0	nt	nt
COc1ccc(NC(=O)c2ccc3nc[nH]c3c2)c(OC)c1	-1	2	2	1	nt	nt
Cc1ccc(-c2nn(-c3ccccc3)cc2C(=O)Nc2ccc(C(=O)O)cc2)cc1	-3	44*	-24	2	37*	8.2*
COc1ccc(C(=O)NNC2=NC(C)(C)Cc3ccccc32)cc1	-4	4	-2	1	nt	nt
Nc1nc(-c2ccco2)nn1C(=O)c1ccc([N+](=O)[O-])cc1	-1	0	1	-1	nt	nt
O=C1NC[C@@H](Cc2cccc3ccccc23)N(CCC23CC4CC(CC(C4)C2)C3)C1=O	-6	5	-6	0	nt	nt
Nc1c(C(=O)NCC2CCCO2)sc2nc3c(c(-c4ccco4)c12)CC/C3=C\c1ccco1 (stereo not drawn)	-2	60*	-5	1	83*	53*
CCOC(=O)N1CCN(Cc2cc(=O)oc3cc4c(cc23)CCC4)CC1	-2	1	-5	2	nt	nt
CCOc1cc(/C=C2\SC(=S)N(C(C(=O)O)c3ccccc3)C2=O)ccc1O (stereo not drawn)	-4	66*	-16	3	62*	25*
CC1=NN(c2nc(-c3ccc(C)cc3)cs2)C(=O)C1N=Nc1cccc(O)c1 (stereo not drawn)	-7	37*	8	1	49*	22*
SMILES	bovine MsrA act	rCAG binder	sPLA2-III inh	MsrA inh	rCAG bind conf	dCAG dye counter	others
CCN1C(=O)S/C(=C/c2c(OCc3ccc(C(=O)O)cc3)ccc3ccccc23)C1=O	-9	50*	-33	0	67*	27*
COc1ccc(-c2cc(-c3ccccc3)c(C#N)c(SCC(=O)O)n2)cc1	-6	11	-6	-1	nt	nt
COc1ccc(NC(=O)CSc2n[nH]c(=O)n2C2CC2)cc1Cl	-10	3	2	1	nt	nt
Cc1ccc2c(c1)c(Sc1ccccc1)c(CC(=O)O)n2C	-5	35*	-17	-2	26	5.2*
CCCCCCN(C(=O)CCCN1C(=O)NC(c2ccc(-c3ccccc3)cc2)C(C(=O)OCc2ccccc2)=C1C)C(C)C(=O)NCCCC (stereo not drawn)	-4	6	-10	-1	nt	nt
Cc1ccccc1S(=O)(=O)N1C(c2ccc(Cl)cc2)CC=C(C(=O)O)C1c1cccc(Cl)c1 (stereo not drawn)	nt	84*	-4	0	77*	40*
Cc1ccccc1C(=O)Nc1cccc(C(=O)N/N=C/c2ccc3c(c2)OCO3)c1	-3	7	-2	4	nt	nt
COc1ccccc1NC(=O)c1ccccc1NS(=O)(=O)c1cccs1	0	37*	-16	1	27	5.3*
O=C(CCN1C(=O)/C(=C/c2cccs2)SC1=S)Nc1ccc(C(=O)O)c(O)c1	-1	93*	-32	0	80*	50*
O=C1/C(=C/c2ccncc2)SC(=S)N1Cc1ccccc1	-5	5	-17	0	nt	nt
C/C(=N\NC(=O)c1cc(O)ccc1O)c1cccc(NC(=O)c2cccc(Cl)c2)c1	-4	45*	16	1	22	8.4*
CCNC(=O)Oc1ccc[nH]c1=O	-2	0	1	0	nt	nt
CCOc1cc(C(c2c(C)[nH][nH]c2=O)c2c(C)[nH][nH]c2=O)ccc1OC(=O)c1cccc([N+](=O)[O-])c1	5	30	-40	2	nt	nt
O=C(O)Cc1c[nH]c2cccc(O)c12	-1	46*	3	0	29	13*
Cc1cc(NS(=O)(=O)c2ccc(NS(=O)(=O)c3ccc(Br)cc3)cc2)no1	-3	12	-23	-1	nt	nt
O=C(O)c1ccc(N/N=C/c2cc3ccccc3nc2Cl)cc1	-8	12	-13	2	nt	nt
CCOc1cc(/C=N/Nc2ccc(S(=O)(=O)Nc3ccccc3C(=O)O)cc2[N+](=O)[O-])cc(Cl)c1O	-5	67*	-24	1	93*	73*
Cc1cccc(NC(=S)N(C)C2CCCCC2)c1	-8	-1	8	1	nt	nt
O=C(/C=C/c1ccco1)Nc1ccc(CN2CCOCC2)cc1	-2	-1	2	-1	nt	nt
CC1CC(C)CN(C(=O)c2cccc(S(=O)(=O)Nc3cc(C(F)(F)F)ccc3Cl)c2)C1 (stereo not drawn)	-1	71*	-58	-1	66*	27*
COc1ccc(C(=O)N2C(=S)NC(=O)/C2=C\c2ccc(C)cc2)cc1	-10	64*	-13	2	66*	31*
O=C(O)c1ccc(NNC(=S)Nc2cc(C(F)(F)F)ccc2Cl)cc1	-2	39*	-16	1	15	4.7*
